Source: PubChem BioAssay (several laboratories)
In the library only some 1.6% were active in any assay of this set; here they are far more common.
PREPL inh: inhibitors of human prolyl oligopeptidase-like enzyme PREPL; Q4J6C6; recombinant PREPL, fluorescence polarization activity-based probe; inhibition, % at 5.96 µM; 0.68% of 320,000 active; AID 2751; in the data active = inhibition above about 43%;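 also: 0% = enzyme with DMSO and 100% = wells lacking enzyme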
JMJD2C inh: human JMJD2C demethylase inhibition | Q9H3R0 | GST-JMJD2C(1-420) H3K9me3 demethylation, DELFIA europium | inhibition, % at 2.35 µM | 0.069% of 330,000 active;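 active = more than half of a compound's replicate wells show inhibition beyond 50%, single wells judged on their own value; inconclusive = some, but no more than half, of replicates pass 50% inhibition; inactive = no replicate passes 50% inhibition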;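 also: signal counts dimethyl H3K9 product captured on neutravidin plate; 0% = median of DMSO wells and 100% = 0.3 times that DMSO median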
GRK2 aptamer HTS: inhibitors of human GRK2 displacing RNA aptamer; bead flow cytometry, FAM-aptamer displacement from GRK2; inhibition of aptamer binding, % at 10 µM; 0.59% of 330,000 active; AID 488847;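 active = inhibition of aptamer binding above 40%, roughly 3 SD of noise, on plates passing a quality check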;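 also: median bead fluorescence of bound FAM aptamer so fluorescent compounds give negative values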
DSG3 Ab inh: blocks pemphigus antibody binding to human desmoglein-3; DSG3-coupled beads, scFv-anti-DSG3-GFP binding, flow cytometry; stronger effect = lower value; P32926; AID 588358; 0.48% of 310,000 active; binding (percent of control), % at 10 µM;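 active = binding more than 3 SD below its plate's average and above zero; inconclusive = below that plate limit but binding exactly zero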;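 also: hits lower antibody fragment binding to DSG3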
VLA-4 inh: inhibition in a human VLA-4 binding assay; P13612; VLA-4 expressing cells, ligand binding flow cytometry; inhibition, % (about 7 µM as worked out from the volumes in the protocol); 0.2% of 330,000 active; AID 2557; in the data active = inhibition above about 50%
* marks the source's active call; other numbers are inactive results; ? = inconclusive; nt = no result shown.

SMILES	PREPL inh	JMJD2C inh	GRK2 aptamer HTS	DSG3 Ab inh	VLA-4 inh
Nc1ccc(Sc2cnn(-c3ccccc3)c(=O)c2Cl)cc1	12	19	0	110	15
COc1ccc(NC(=O)c2ccc(-c3ccccc3)cc2)cc1S(=O)(=O)N1CCOCC1	-5	4	0	88*	-3
Cc1cccc(NC(NC(=O)Cc2ccccc2)C(Cl)(Cl)Cl)c1 (stereo not drawn)	6	-1	0	99	21
O=C(CN(C1CCCCC1)C1CCCCC1)N1CCc2ccccc2C1	9	-3	1	41*	5
O=C1Nc2ccccc2/C1=N/N=C/c1ccc(-c2ccc([N+](=O)[O-])cc2)o1	nt	-3	nt	72*	nt
COC(=O)c1ccccc1NC(=O)CNC(=O)c1ccc(OC)c(OC)c1	-3	-15	4	101	-3
CCc1nc2ccccc2c(C(=O)OCC(=O)NCCCN2CCCC2=O)c1C	-2	9	0	79	16
CCOc1ccc(S(=O)(=O)N2CCN(C(=O)c3cc([N+](=O)[O-])ccc3N3CCOCC3)CC2)cc1	-1	5	0	nt	0
CCOc1ccc(C(=O)CC(C(=O)O)N2CCN(Cc3ccccc3)CC2)cc1 (stereo not drawn)	-1	-7	3	nt	24
COc1ccc(/C=C/C(=O)NC(=S)Nc2cc3oc4ccccc4c3cc2OC)cc1	3	4	0	90	8
C[C@@H]1COC(=O)[C@@H](Cc2ccc(F)cc2)C/C=C\C[C@@H](CC(=O)N(CCO)Cc2ccccc2)C(=O)N1	19	4	5	106	19
O=C(Nc1ccc(F)c(Cl)c1)c1ccc2c(c1)OCO2	2	4	0	104	2
Cc1cccc(NC(=O)Cn2cc(C(=O)C3CC3)c3ccccc32)c1C	-17	-1	0	-14*	7
COc1cccc(C(=O)NN2CC(O)=C(c3nc4ccccc4s3)C2=N)c1	10	-11	0	101	2
CC1CCN(S(=O)(=O)c2ccc3c(c2)c(=O)c(C(=O)NCc2cccs2)cn3C)CC1	1	5	2	83*	-5
CN(C)S(=O)(=O)c1cccc(COC(=O)c2ccc(Cl)cc2O)c1	11	3	0	104	-1
CC1CCCN(S(=O)(=O)c2ccc(S(=O)(=O)N3CCC4(CC3)OCCO4)cc2)C1 (stereo not drawn)	3	1	1	68*	0
CSCCC(NC(=O)C12CC3CC(CC(C3)C1)C2)C(=O)OCC(=O)c1ccc(C)cc1 (stereo not drawn)	7	-6	1	53*	-4
CCCCN(C)CCCNC(=O)CN1C(=O)COc2ccc(S(=O)(=O)N3CCOCC3)cc21	-1	0	0	92	-9
COc1ccc(NC(=O)CN(c2ccc(OC)cc2)S(=O)(=O)c2c(C)nn(C)c2C)cc1	13	0	0	-9.2*	7
C#CCOCCOCCOCCNc1nc(N2CCN(C(=O)[C@H](CCCCN)n3cc([C@@H](N)[C@H](C)CC)nn3)CC2)nc(N2CCN(C(=O)[C@H](CCC(=O)O)n3cc([C@@H](N)CCSC)nn3)CC2)n1	10	52*	0	102	29
CCOc1ccc(OCCC(=O)Nc2ccc(N3CCOCC3)cc2N2CCOCC2)cc1	nt	nt	nt	103	nt
COc1ccc(N(CC(=O)Nc2ccc(F)c(Cl)c2)S(=O)(=O)c2c(C)noc2C)cc1	8	7	0	6.0*	3
COc1ccccc1/C=C(\C#N)C(=O)c1cccn1C	8	4	1	93	2
CCOC(=O)c1c(NC(=O)c2ccccc2C(=O)O)sc2c1CCCC2	6	5	0	68*	7
SMILES	PREPL inh	JMJD2C inh	GRK2 aptamer HTS	DSG3 Ab inh	VLA-4 inh
O=C1Nc2ccccc2S/C1=C\C(=O)N1CCCC1	-5	-2	81*	nt	13
NC(=O)C1(Nc2ccc(Cl)cc2)CCCC1	nt	nt	nt	94	nt
Cc1ccc(C(=O)N2CCN(c3ccccc3F)CC2)cc1NC1=NC2CS(=O)(=O)CC2S1 (stereo not drawn)	7	-2	2	94	13
Cc1ccc(C(=O)N/C(=C\c2cn(C)c3ccccc23)C(=O)NCCN2CCOCC2)cc1	2	111	4	103	5
CC(NC(=O)COC(=O)c1ccc(N(C)C)cc1)c1ccccc1 (stereo not drawn)	4	178	3	108	0
CC(=O)Nc1cccc(NC(=O)c2ccc(C(=O)Nc3cccc(NC(C)=O)c3)nc2)c1	8	-1	0	110	4
COc1cccc(NC(=O)c2ccc(-c3ccc([N+](=O)[O-])cc3)o2)c1	4	-3	10	84*	1
Clc1ccc2nc(CSc3nnc(-c4c[nH]c5ccccc45)o3)cn2c1	nt	nt	nt	42*	nt
O=C(CN(Cc1ccccc1Cl)C(=O)c1ccc(CN2CCOCC2)o1)NCC1CCCO1 (stereo not drawn)	1	3	0	nt	0
